# Measurements published in PubChem BioAssay AID2158 (National Center for Advancing Translational Sciences (NCATS), 2009).
# Values joined by “and” are separate entries in the source; they are usually repeats but may differ in a detail not shown here. Identical values can stand only once. Results filed as inconclusive are left out. The source holds several records for some structures; these can differ, active in one and inactive in another. Active and inactive are the calls of the source. Calls come from the whole dose curve; as a rule, active = well fitted inhibition curve with a large enough effect; inconclusive = small, poorly fitted or top-dose-only effect; inactive = no such curve, though single readings can be large or run the other way.
# Molecular target: Cruzipain (Trypanosoma cruzi) (UniProt P25779)
# Assay: Confirmation qHTS Assay for Inhibitors of Cruzain; note: nearly all actives have a fitted effect of over 40% in size;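 for activity change, negative = inhibition: plate controls were uninhibited enzyme control for no effect and buffer wells lacking enzyme for full effect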
# Conditions: purified cruzain, Z-FR-AMC fluorescence, 0.01% Triton
# In short: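 Reaction progress from the 60 s rise in AMC fluorescence (ex 360, em 450 nm) after adding 2 uM Z-FR-AMC. Before this, 1.5 nM cruzain sat 15 min at room temperature with compound in pH 5.5 acetate buffer with 5 mM DTT and 0.01% Triton X-100.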
# Potency is the fitted concentration of half-maximal effect.
# Sequence of Cruzipain (Trypanosoma cruzi) (P25779 123-467 limits assumed): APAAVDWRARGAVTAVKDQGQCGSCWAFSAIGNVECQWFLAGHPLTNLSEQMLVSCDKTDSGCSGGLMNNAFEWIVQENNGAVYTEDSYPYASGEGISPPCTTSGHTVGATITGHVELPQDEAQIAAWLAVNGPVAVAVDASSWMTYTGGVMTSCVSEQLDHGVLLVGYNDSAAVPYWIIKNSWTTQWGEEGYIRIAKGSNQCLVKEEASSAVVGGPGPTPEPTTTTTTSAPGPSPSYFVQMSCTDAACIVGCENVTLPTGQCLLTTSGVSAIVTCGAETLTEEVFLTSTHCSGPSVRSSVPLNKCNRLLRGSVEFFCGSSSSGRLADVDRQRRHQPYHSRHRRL
SMILES,"activity change, negative = inhibition",Potency
CC(C)CC(=O)OC1C(N2CCOCC2)c2c(ccc(/C=C/C(=O)N3CCOCC3)c2O)OC1(C)C (stereo not given),-26% (inactive),
COc1cccc(NC(=O)C(OC(=O)CNC(=O)c2ccccc2)c2ccccc2)c1 (stereo not given),,12.6 µM (active)
N#Cc1nc(NCC(F)F)c2ncn(-c3cccc(Cl)c3)c2n1,,0.0891 µM (active)
COc1cc(NC(=O)C(OC(=O)CNC(=O)c2ccccc2)c2ccccc2)cc(OC)c1 (stereo not given),,25.1 µM (active)
O=C(Cn1c(=O)oc2cc(S(=O)(=O)N3CCCCCC3)ccc21)NC1CCCCCCC1,-3.87% (inactive),
CCOC(=O)CNc1nc(C#N)nc(N2CCOCC2)n1,,4.47 µM (active) and 6.31 µM (active)
O=C(CNC(=O)c1ccccc1)OC(C(=O)Nc1cc(C(F)(F)F)ccc1Cl)c1ccccc1 (stereo not given),-10.9% (inactive) and -27.8% (inactive),5.01 µM (active)
N#Cc1nc(N2CCCCC2)nc(N2CCCCC2)n1,,8.91 µM (active)
Cc1cccc2cc(CN(Cc3ccccc3)Cc3nnnn3Cc3ccccc3)c(=O)[nH]c12,-11.7% (inactive),
C=CCn1c(SCC(=O)Nc2cc3oc4ccccc4c3cc2OC)nnc1-c1cnccn1,-11.8% (inactive),
O=C(NC(=S)Nc1nc(-c2cccc3ccccc23)cs1)c1cc2ccccc2o1,-1.65% (inactive),
CCc1ccc(C(=O)COC(=O)CNC(=O)C2CCCCC2)cc1,,7.08 µM (active)
COc1ccc(-c2nn3c(-c4cc(C)[nH]n4)nnc3s2)cc1,-13.7% (inactive),
N#Cc1nc(Nc2cccc3ccccc23)nc(NC2CCCC2)n1,,2.82 µM (active)
CC(C)Nc1nc(C#N)nc(NC(C)C)n1,,28.2 µM (active)
O=C(COC(=O)CNC(=O)c1ccccc1Cl)Nc1ccccc1Cl,,3.55 µM (active)
CCSc1nnc(NC(=O)/C=C/c2ccc3c(c2)OCO3)s1,-48.4% (inactive),
CCOC(=O)C(C(=O)OCC)N(C#N)c1nc(OC)nc(N(C)C)n1,,15.8 µM (active)
O=C(O)Cc1nnc(-c2cc3ccccc3[nH]2)s1,10.6% (inactive),
Cc1ccc(C)c(OCCn2c(CCNC(=O)C3CCCCC3)nc3ccccc32)c1,,0.0708 µM (active)

SMILES,"activity change, negative = inhibition",Potency
CCN1CCN(CCCNC(=O)c2cc3c(s2)-c2ccccc2OC3)CC1,,15.8 µM (active)
COc1ccc2[nH]c3c(NCCN4CCCCC4)ncnc3c2c1,,12.6 µM (active)
COc1cc(-c2nn3c(-c4cc(-c5ccccc5)n[nH]4)nnc3s2)cc(OC)c1OC,-7.01% (inactive),
Cc1ccccc1-n1c(C)cc(/C=C2/C(=N)N3C(c4ccccc4)=CSC3=NC2=O)c1C,-3.9% (inactive),
CC(C)(C)c1ccc(OCCn2c(CCNC(=O)C3CCCCC3)nc3ccccc32)cc1,,6.31 µM (active)
CCc1ccc(OCCn2c(CCNC(=O)C3CCCCC3)nc3ccccc32)cc1,,2.24 µM (active)
CCc1ccc(OCCCn2c(CCCNC(=O)C3CCCCC3)nc3ccccc32)cc1,-18.8% (inactive),
C/C(CC(=O)Nc1cc(Cl)ccc1Cl)=N\NC(N)=S,,1.12 µM (active)
O=C(CNC(=O)c1ccccc1Cl)OC(C(=O)Nc1cc(C(F)(F)F)ccc1Cl)c1ccccc1 (stereo not given),,8.91 µM (active)
COc1cccc(-c2nn3c(-c4cc(C)[nH]n4)nnc3s2)c1,-5.64% (inactive),
Cc1ccccc1OCC(=O)NCC(=O)OCC(=O)c1ccc(-c2ccccc2)cc1,-15.9% (inactive),
Cc1ccccc1OCC(=O)NCC(C)NC(=O)COc1ccccc1C (stereo not given),36.5% (inactive),
CCCCC(O)C(=O)Nc1cc(C(F)(F)F)ccc1Cl (stereo not given),-16.9% (inactive),
COc1ccc(N=Cc2nc(-c3ccccc3)oc2OC(=O)c2ccccc2)cc1,-22% (inactive),
N#Cc1nc(Nc2ccc(C(F)(F)F)cc2)nc(NC2CCCC2)n1,2.22% (inactive),
Cc1cc(C)cc(OCCCn2c(CCNC(=O)C3CCCCC3)nc3ccccc32)c1,,0.891 µM (active)
N#Cc1nc(Nc2cccc(Cl)c2)nc(NC2CCCC2)n1,,0.0794 µM (active)
C=Cn1ccnc1P(=S)(c1ccc2c(c1)c1ccccc1n2CC)c1nccn1C=C,-8.46% (inactive),
COc1cccc(CNC(=O)c2ccc3c(c2)N(Cc2ccc(F)cc2Cl)C(=O)c2ccccc2S3)c1,2.24% (inactive),
